Assay results reported in paper PMC7862700, “An all-to-all approach to the identification of sequence-specific readers for epigenetic DNA modifications on cytosine”.

What was measured:
Assay in all cases: DAPPL (digital affinity profiling via proximity ligation, sequencing); 10 mM Tris-HCl pH 7.5, 50 mM NaCl, 1 mM DTT, 4% glycerol, room temperature, 30 min; GST-TFs on glutathione beads, 16-mer random dsDNA library, 0.1% formaldehyde crosslink after washing; high values mean tight binding
[1] = target: HSF1 (Homo sapiens, UniProt Q00613 1-529); settings: protein: recombinant; tags: N-terminal GST; chain copies: 3; dsDNA, one strand shown
Summary of the method: (§1)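 Pools were built from human transcription factors expressed in yeast as GST fusions, captured on glutathione beads and DNA-barcoded, along with a tag-only sample. Incubation with 200 nmole of a 16-mer random double-stranded DNA library lasted 30 min at room temperature in Tris/NaCl/DTT/glycerol buffer, and was followed by washing, 0.1% formaldehyde crosslinking, proximity ligation, PCR amplification and Illumina NextSeq500 sequencing. Binding signal is the quotient of each hexamer's read frequency for a factor and its frequency for the tag-only sample.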

[2] = target: CRX (Homo sapiens, UniProt O43186 1-299); settings: protein: recombinant; tags: N-terminal GST; dsDNA, one strand shown
Summary of the method: as §1

[3] = target: T1, SPDEF (Homo sapiens, UniProt O95238 1-335); settings: protein: recombinant; tags: N-terminal GST; dsDNA, one strand shown
T1 sequence: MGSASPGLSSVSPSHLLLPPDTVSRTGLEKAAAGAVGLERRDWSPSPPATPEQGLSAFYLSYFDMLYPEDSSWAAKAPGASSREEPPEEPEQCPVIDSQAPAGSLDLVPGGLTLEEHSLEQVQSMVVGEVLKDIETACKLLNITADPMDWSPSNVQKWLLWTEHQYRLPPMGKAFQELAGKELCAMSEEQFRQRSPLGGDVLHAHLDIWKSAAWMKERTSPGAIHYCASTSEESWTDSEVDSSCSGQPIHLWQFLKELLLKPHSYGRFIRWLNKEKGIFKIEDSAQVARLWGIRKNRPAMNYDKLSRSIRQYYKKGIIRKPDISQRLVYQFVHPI
Summary of the method: as §1

[4] = target: T2, ERG (Homo sapiens, UniProt P11308 1-479); settings: protein: recombinant; tags: N-terminal GST; dsDNA, one strand shown
T2 sequence: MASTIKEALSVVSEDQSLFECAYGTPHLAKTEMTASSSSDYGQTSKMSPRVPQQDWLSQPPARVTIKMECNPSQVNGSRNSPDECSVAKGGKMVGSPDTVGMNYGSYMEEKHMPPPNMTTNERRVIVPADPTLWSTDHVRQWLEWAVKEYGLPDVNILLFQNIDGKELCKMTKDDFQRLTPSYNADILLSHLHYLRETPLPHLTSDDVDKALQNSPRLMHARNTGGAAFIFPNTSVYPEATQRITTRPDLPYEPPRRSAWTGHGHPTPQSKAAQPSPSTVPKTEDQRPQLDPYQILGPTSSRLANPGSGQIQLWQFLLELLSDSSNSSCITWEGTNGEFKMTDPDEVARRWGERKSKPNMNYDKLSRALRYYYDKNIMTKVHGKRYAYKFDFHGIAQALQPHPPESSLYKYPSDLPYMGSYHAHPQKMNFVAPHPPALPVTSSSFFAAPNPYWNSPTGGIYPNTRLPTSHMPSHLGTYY
Summary of the method: as §1

[5] = target: SPI1 (Homo sapiens, UniProt P17947 1-270); settings: protein: recombinant; tags: N-terminal GST; dsDNA, one strand shown
Summary of the method: as §1

[6] = target: T3, ELK3 (Homo sapiens, UniProt P41970 1-407); settings: protein: recombinant; tags: N-terminal GST; dsDNA, one strand shown
T3 sequence: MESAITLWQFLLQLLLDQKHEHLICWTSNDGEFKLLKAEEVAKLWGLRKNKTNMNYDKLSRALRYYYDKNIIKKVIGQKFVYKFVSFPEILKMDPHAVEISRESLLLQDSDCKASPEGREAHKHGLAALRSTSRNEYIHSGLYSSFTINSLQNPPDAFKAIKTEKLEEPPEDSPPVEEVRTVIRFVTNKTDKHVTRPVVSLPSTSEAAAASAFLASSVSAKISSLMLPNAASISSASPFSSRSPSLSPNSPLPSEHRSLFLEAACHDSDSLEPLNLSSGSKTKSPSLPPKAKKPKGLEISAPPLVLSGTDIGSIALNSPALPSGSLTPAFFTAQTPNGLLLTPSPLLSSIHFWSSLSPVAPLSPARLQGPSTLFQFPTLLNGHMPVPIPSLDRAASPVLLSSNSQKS
Summary of the method: as §1

Chain of CRX (O43186 whole entry): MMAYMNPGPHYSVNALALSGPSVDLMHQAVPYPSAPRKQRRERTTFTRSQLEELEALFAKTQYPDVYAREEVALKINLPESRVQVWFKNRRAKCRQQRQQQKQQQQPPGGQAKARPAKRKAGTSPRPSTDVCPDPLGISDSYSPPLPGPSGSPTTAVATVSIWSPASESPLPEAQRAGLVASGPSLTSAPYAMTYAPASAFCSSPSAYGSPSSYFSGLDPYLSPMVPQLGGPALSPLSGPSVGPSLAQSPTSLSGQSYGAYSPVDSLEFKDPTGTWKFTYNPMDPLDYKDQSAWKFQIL
Chain of HSF1 (Q00613 whole entry, the tested form may be a part): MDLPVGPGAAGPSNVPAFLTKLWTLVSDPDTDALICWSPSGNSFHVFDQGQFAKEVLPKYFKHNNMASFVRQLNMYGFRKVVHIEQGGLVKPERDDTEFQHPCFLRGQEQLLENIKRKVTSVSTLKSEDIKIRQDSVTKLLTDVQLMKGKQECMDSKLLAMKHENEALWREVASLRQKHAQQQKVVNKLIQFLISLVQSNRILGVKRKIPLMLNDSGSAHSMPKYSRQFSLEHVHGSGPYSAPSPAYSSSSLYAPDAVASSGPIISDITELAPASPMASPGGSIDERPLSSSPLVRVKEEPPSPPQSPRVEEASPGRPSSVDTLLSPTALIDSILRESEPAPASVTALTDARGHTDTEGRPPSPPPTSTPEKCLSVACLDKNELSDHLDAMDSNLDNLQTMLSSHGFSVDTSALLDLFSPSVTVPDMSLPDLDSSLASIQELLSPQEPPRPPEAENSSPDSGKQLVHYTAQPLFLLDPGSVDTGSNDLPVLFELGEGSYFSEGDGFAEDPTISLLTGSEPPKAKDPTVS

AGGATC
binding signal [1]: 1.08 fold enrichment (6-mer frequency, TF over GST control) | binding signal [2]: 1.2 fold enrichment (6-mer frequency, TF over GST control) | binding signal [3]: 1.2 fold enrichment (6-mer frequency, TF over GST control)

GTGGAT
binding signal [4]: 1 fold enrichment (6-mer frequency, TF over GST control) | binding signal [5]: 1.06 fold enrichment (6-mer frequency, TF over GST control) | binding signal [6]: 1.04 fold enrichment (6-mer frequency, TF over GST control) | binding signal [1]: 1.01 fold enrichment (6-mer frequency, TF over GST control) | binding signal [2]: 1.25 fold enrichment (6-mer frequency, TF over GST control)
